About 2,000 (36%) of roughly 5,500 compounds were called active. Another 18% or so got no clear call; they are omitted. Cut-off read from the data, not from the text of the source: active = normalized growth mostly below about 0.91 (no sharp cut-off); inconclusive = no clear call, values can overlap the other calls; inactive = mostly above about 0.92. The list shows a part of the results.
Assay: chemical genetic growth profiling, strain panel (AID 1159580);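 note: tested at 20 µM; growth read once vehicle control cultures reached saturation at 30 °C; 1 = growth at the plate median or of vehicle wells; lower values mean less growth of the strain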
Details: S. cerevisiae deletion strains, growth OD

Measured: normalized growth

C=C1CCC(OC(C)=O)/C(C)=C/C[C@@H]2[C@@H]1CC2(C)C (some centres undefined)
inactive: locus YAL021C, strain ccr4, hits give low values 1.01 | locus YAL026C, strain drs2, hits give low values 1.01 | locus YAL030W, strain snc1, hits give low values 1.01 | locus YBL061C, strain skt5, hits give low values 1.01 | locus YBR009C, strain hhf1, hits give low values 1.01 | locus YBR021W, strain FUR4, hits give low values 1.02 | locus YBR023C, strain chs3, hits give low values 1.01 | locus YBR171W, strain sec66, hits give low values 1 | locus YBR229C, strain ROT2, hits give low values 1 | locus YBR231C, strain swc5, hits give low values 1.01 | locus YBR279W, strain paf1, hits give low values 1.01 | locus YCL011C, strain gbp2, hits give low values 1.02 | locus YCL016C, strain dcc1, hits give low values 1.01 | locus YCL029C, strain bik1, hits give low values 1.03 | locus YCL061C, strain MRC1, hits give low values 1.01 | locus YCL069W, strain vba3, hits give low values 1.01 | locus YCR088W, strain abp1, hits give low values 1.01 | locus YDL005C, strain med2, hits give low values 1.01 | locus YDL035C, strain GPR1, hits give low values 1.01 | locus YDL040C, strain nat1, hits give low values 1.01 | locus YDL074C, strain BRE1, hits give low values 1.02 | locus YDL101C, strain DUN1, hits give low values 1.02 | locus YDL185W, strain tfp1, hits give low values 1.03 | locus YDL192W, strain arf1, hits give low values 1.02 | locus YDR001C, strain nth1, hits give low values 1 | locus YDR069C, strain doa4, hits give low values 1.03 | locus YDR101C, strain arx1, hits give low values 0.983 | locus YDR137W, strain rgp1, hits give low values 0.929 | locus YDR159W, strain sac3, hits give low values 1.02 | locus YDR162C, strain NBP2, hits give low values 0.997 | locus YDR195W, strain ref2 1.02 | locus YDR297W, strain sur2, hits give low values 1.02 | locus YDR318W, strain mcm21, hits give low values 1.03 | locus YDR334W, strain swr1, hits give low values 1.01 | locus YDR335W, strain msn5, hits give low values 1.01 | locus YDR388W, hits give low values 1.02 | locus YDR392W, strain spt3, hits give low values 0.812 | locus YDR502C, strain sam2, hits give low values 1.03 | locus YEL003W, strain gim4, hits give low values 1.02 | locus YEL037C, strain rad23, hits give low values 1.01 | locus YEL061C, strain CIN8 (second series), hits give low values 1.02 | locus YER015W, strain faa2, hits give low values 1.01 | locus YER016W, strain bim1, hits give low values 1.01 | locus YER110C, hits give low values 1.03 | locus YER111C, strain swi4, hits give low values 1.01 | locus YER155C, strain BEM2 (second series), hits give low values 1.03 | locus YER155C, strain BEM2, hits give low values 1.02 | locus YER167W, strain BCK2, hits give low values 1.01 | locus YFR010W, strain ubp6, hits give low values 1.01 | locus YGL078C, strain dbp3, hits give low values 1.04 | locus YGL086W, strain mad1, hits give low values 1.01 | locus YGL167C, strain pmr1, hits give low values 1.02 | locus YGL173C, strain kem1, hits give low values 1.01 | locus YGL227W, strain vid30, hits give low values 1.03 | locus YGL240W, strain doc1, hits give low values 1.01 | locus YGL248W, strain PDE1, hits give low values 1.01 | locus YGL253W, strain hxk2, hits give low values 1.01 | locus YGR078C, strain PAC10, hits give low values 1.03 | locus YGR135W, strain pre9, hits give low values 1.05 | locus YGR252W, strain gcn5, hits give low values 1.05 | locus YHR013C, strain ard1, hits give low values 1 | locus YHR027C, strain rpn1, hits give low values 1.01 | locus YHR030C, strain SLT2, hits give low values 1.01 | locus YHR079C, strain IRE1 (second series), hits give low values 1.02 | locus YHR094C, strain hxt1, hits give low values 1.01 | locus YHR129C, strain ARP1, hits give low values 1.01 | locus YHR142W, strain chs7, hits give low values 0.987 | locus YHR200W, strain rpn10, hits give low values 1 | locus YIL066C, strain RNR3, hits give low values 1 | locus YIL073C, strain SPO22, hits give low values 1.06 | locus YIL125W, strain kgd1, hits give low values 1 | locus YIR030C, strain dcg1, hits give low values 1.02 | locus YJL092W, strain hpr5, hits give low values 1.01 | locus YJL095W, strain BCK1 (second series), hits give low values 1.01 | locus YJL095W, strain BCK1, hits give low values 1.02 | locus YJL115W, strain asf1, hits give low values 1.01 | locus YJL129C, strain trk1, hits give low values 0.976 | locus YJL134W, strain LCB3, hits give low values 1.01 | locus YJL154C, strain vps35, hits give low values 1.01 | locus YJL164C, strain tpk1, hits give low values 1.01 | locus YJL166W, strain qcr8, hits give low values 1 | locus YJL168C, strain set2, hits give low values 1.02 | locus YJL187C, strain SWE1 (second series), hits give low values 1.05 | locus YJL187C, strain SWE1, hits give low values 1.01 | locus YJR075W, strain HOC1, hits give low values 1.02 | locus YKL009W, strain mrt4, hits give low values 1 | locus YKL068W, hits give low values 1.01 | locus YKL085W, strain MDH1 (second series), hits give low values 1.02 | locus YKL085W, strain MDH1, hits give low values 1.02 | locus YKL160W, strain elf1, hits give low values 1 | locus YKL190W, strain CNB1, hits give low values 1.01 | locus YKR001C, strain vps1, hits give low values 0.996 | locus YKR026C, strain gcn3, hits give low values 0.987 | locus YKR091W, strain srl3, hits give low values 1.01 | locus YLL001W, strain dnm1, hits give low values 1.02 | locus YLL026W, hits give low values 1.02 | locus YLL041C, strain sdh2, hits give low values 1.01 | locus YLR027C, strain aat2, hits give low values 1 | locus YLR039C, strain RIC1, hits give low values 0.957 | locus YLR058C, strain SHM2, hits give low values 1 | locus YLR102C, strain apc9, hits give low values 1 | locus YLR221C, strain rsa3, hits give low values 1.01 | locus YLR258W, strain gsy2, hits give low values 1.01 | locus YLR262C, strain YPT6 (second series), hits give low values 0.905 | locus YLR262C, strain YPT6, hits give low values 0.932 | locus YLR268W, strain sec22, hits give low values 0.995 | locus YLR320W, strain mms22, hits give low values 0.972 | locus YLR342W, strain FKS1, hits give low values 1.01 | locus YLR357W, strain rsc2, hits give low values 1.01 | locus YLR370C, strain arc18, hits give low values 1.01 | locus YLR371W, strain rom2, hits give low values 1.03 | locus YLR384C, strain iki3, hits give low values 0.999 | locus YLR418C, strain cdc73, hits give low values 1.06 | locus YML016C, strain PPZ1, hits give low values 1.02 | locus YML032C, strain rad52, hits give low values 0.995 | locus YML120C, strain ndi1, hits give low values 1.02 | locus YML124C, strain tub3, hits give low values 1.01 | locus YMR058W, strain fet3, hits give low values 1.01 | locus YMR078C, strain ctf18, hits give low values 1.03 | locus YMR125W, strain sto1, hits give low values 1.02 | locus YMR129W, hits give low values 1.01 | locus YMR205C, strain PFK2, hits give low values 0.996 | locus YMR223W, strain ubp8, hits give low values 1.02 | locus YMR231W, strain pep5, hits give low values 1.01 | locus YMR307W, strain GAS1, hits give low values 0.973 | locus YNL067W, strain RPL9B, hits give low values 1.02 | locus YNL071W, strain lat1, hits give low values 0.99 | locus YNL209W, strain ssb2, hits give low values 1.02 | locus YNL233W, strain BNI4, hits give low values 1.04 | locus YNL248C, strain rpa49, hits give low values 0.997 | locus YNL250W, strain rad50, hits give low values 1.07 | locus YNL271C, strain bni1, hits give low values 1.01 | locus YNL298W, strain CLA4, hits give low values 1.01 | locus YNL307C, strain MCK1, hits give low values 1.02 | locus YNL322C, strain KRE1 (second series), hits give low values 1.02 | locus YNL322C, strain KRE1, hits give low values 1.01 | locus YNR049C, strain mso1, hits give low values 1.02 | locus YNR052C, strain pop2, hits give low values 1.03 | locus YOL012C, strain htz1 1.04 | locus YOL147C, strain pex11, hits give low values 1.02 | locus YOR001W, strain rrp6, hits give low values 1.02 | locus YOR061W, strain CKA2, hits give low values 1 | locus YOR069W, strain VPS5, hits give low values 1.01 | locus YOR070C, strain gyp1, hits give low values 1 | locus YOR080W, strain dia2, hits give low values 1.01 | locus YOR083W, strain WHI5, hits give low values 1.01 | locus YOR106W, strain vam3, hits give low values 0.994 | locus YOR136W, strain idh2, hits give low values 0.997 | locus YOR144C, strain elg1, hits give low values 1.01 | locus YOR184W, strain ser1, hits give low values 0.992 | locus YOR265W, strain rbl2, hits give low values 1.01 | locus YOR270C, strain vph1, hits give low values 0.909 | locus YOR290C, strain snf2, hits give low values 0.963 | locus YOR316C, strain cot1, hits give low values 1.02 | locus YPL051W, strain arl3, hits give low values 0.994 | locus YPL055C, strain LGE1, hits give low values 1.04 | locus YPL078C, strain atp4, hits give low values 1 | locus YPL106C, strain sse1, hits give low values 1.05 | locus YPL240C, strain hsp82, hits give low values 1.01 | locus YPR119W, strain clb2, hits give low values 1.01 | locus YPR141C, strain kar3, hits give low values 1.02 | locus YPR163C, strain tif3, hits give low values 1 | locus YPR167C, strain met16, hits give low values 1.02 | strain wtn01, hits give low values 1

Source: PubChem BioAssay AID1159580 (chemical genetic matrix, 2015)
